# Measured values as given in ChEMBL document CHEMBL3988442, “University of Dundee, Small-Polar-MMV Screening Library” (2021).
# In all, about 66,000 compounds went through this assay and about 960 (1.5%) showed an effect of 50% or more. Shown is part of a subset that was picked to be rich in strong results.
# Test system: Trypanosoma brucei
# Experiment: Trypanosoma brucei 72 hour study
# Format: functional, organism-based
# Set-up: scale not given: in the data most compounds retested in dose-response had high values
structure (smiles),measurement,setting,value
COCC[C@]1(O)CCN(Cc2nnc(C)s2)C[C@H]1C,Percent Effect,"30.3 µM, […]",-14.31%
O=C(O)C(F)(F)F.O=C(c1cccnc1)N1CCCC2(COCCN(c3ccccc3)C2)C1 (stereo not given),Percent Effect,"30.3 µM, […]",-43.99%
Cc1ccc(CN2CC[C@@H](O)[C@@H]2Cc2cnn(C)c2)o1.O=C(O)C(F)(F)F,Percent Effect,"30.3 µM, […]",-387.9%
CNC(=O)C1(CCCc2ccncc2)CCCCN1.Cl (stereo not given),Percent Effect,"30.3 µM, […]",-5.403%
COCCOC1CCN(C(C(=O)O)c2ccc(OC)c(F)c2)CC1 (stereo not given),Percent Effect,"30.3 µM, […]",-2.66%
O=C(O)c1cc(/C=C/c2cccc3ccccc23)ncn1,Percent Effect,"30 µM, 30.03 µM",18.14%
Cn1ccnc1CN1CCC2(COCCN(S(=O)(=O)C3CC3)C2)C1 (stereo not given),Percent Effect,"30.3 µM, […]",11.66%
Cn1ccnc1CN1CCC2(COCCN(Cc3ccsc3)C2)C1 (stereo not given),Percent Effect,"30 µM, 30.03 µM",61.78%
Cn1ccnc1CN1CCC2(CC1)COCCN(c1ncccn1)C2,Percent Effect,"30.3 µM, […]",7.51%
Cc1noc(CN2C[C@H]3CC[C@@H]2CN(C2Cc4ccccc4C2)C3)n1,Percent Effect,"30 µM, 30.03 µM",16.7%
CC(=O)Nc1nc(C2CCN(C(=O)c3cccnc3)CC2)cs1,Percent Effect,"30 µM, 30.03 µM",31.28%
Cc1noc(C)c1CN1CCc2ncnc(-c3ccc(F)cc3)c2CC1.O=C(O)C(F)(F)F,Percent Effect,"30.3 µM, […]",-81.82%
O=S(=O)(NCCNc1cc(-n2cccc2)ncn1)c1cccs1,Percent Effect,"30.3 µM, […]",16.28%
Cc1ccc(S(=O)(=O)NCCNc2cc(-n3cccc3)ncn2)c(C)c1,Percent Effect,"30.3 µM, […]",53.4%
CCS(=O)(=O)NCCNc1cc(-n2cccc2)ncn1,Percent Effect,"30.3 µM, […]",14.19%
CNC(=O)CN1CCCC12CCN(C(=O)c1cccc(F)c1)CC2.O=C(O)C(F)(F)F,Percent Effect,"30.3 µM, […]",-1.054%
O=C(NCc1ccco1)[C@H]1C[C@@H]2CCN(c3nncs3)C[C@H]2O1.O=C(O)C(F)(F)F,Percent Effect,"30.3 µM, […]",-27.54%
COc1ccccc1NCC(=O)NCc1scnc1C,Percent Effect,"30 µM, 30.03 µM",-18.47%
COc1cc2nc(NCc3scnc3C)nc(N)c2cc1OC,Percent Effect,"30.3 µM, […]",86.68%
COc1cc2nc(NCc3cc(C)on3)nc(N)c2cc1OC,Percent Effect,"30.3 µM, […]",-6.228%
COCCN1CCc2cc(C(=O)O)c(NCC3CC3)nc2CC1.O=C(O)C(F)(F)F.O=C(O)C(F)(F)F,Percent Effect,"30.3 µM, […]",-92.37%
CCCn1nccc1C(=O)Nc1ncc(C)s1,Percent Effect,"30.3 µM, […]",83.34%
CCCn1nccc1C(=O)Nc1nc(C)c(C)s1,Percent Effect,"30.3 µM, […]",41.43%
CCn1nccc1C(=O)Nc1nc(C)c(C(C)=O)s1,Percent Effect,"30.3 µM, […]",-2.793%
COCC1CC2(CCN(Cc3ccco3)CC2)CN1C(C)C.O=C(O)C(F)(F)F.O=C(O)C(F)(F)F (stereo not given),Percent Effect,"30 µM, 30.03 µM",42.98%
COc1cc(N2CCCC(c3nccn3Cc3cscn3)C2)nc(N)n1 (stereo not given),Percent Effect,"30 µM, 30.03 µM",59%
COCCn1ccnc1C1CCCN(c2cc(OC)nc(N)n2)C1 (stereo not given),Percent Effect,"30 µM, 30.03 µM",-68.81%
COc1cc(N2CCCC(c3nccn3CCN(C)C)C2)nc(N)n1 (stereo not given),Percent Effect,"30 µM, 30.03 µM",42.15%
Cc1cccn2cc(CNCc3cccc4c3OCCCO4)nc12,Percent Effect,"30.3 µM, […]",17.5%
CCC[C@]12CN3C[C@](CCC)(CN(C1)C3c1[nH]c(=O)[nH]c(=O)c1C)C2=O (stereo not given in full),Percent Effect,"30 µM, 30.03 µM",-52.93%
CCc1noc(C2CCCCN2C(=O)c2cc(C)n(C)n2)n1 (stereo not given),Percent Effect,"30.3 µM, […]",-3.284%
Cc1csc(C2CCCCN2C(=O)c2cc(C(C)C)[nH]n2)n1 (stereo not given),Percent Effect,10 µM,-49.47%
CC(C)c1n[nH]c(C(=O)NC(C)c2ccncc2)c1Br (stereo not given),Percent Effect,"30.3 µM, […]",20.51%
same,Percent Effect,"10 mM, 10 mM as filed; unlikely as a test dose",-71.89%
CC(C)c1n[nH]c(C(=O)Nc2cc[nH]n2)c1Br,Percent Effect,"30 µM, 30.03 µM",-42.25%
Cc1cccc(NC(=O)c2[nH]nc(C(C)C)c2Br)n1,Percent Effect,"30.3 µM, […]",56.85%
same,Percent Effect,"10 mM, 10 mM as filed; unlikely as a test dose",8.768%
CC(C)c1n[nH]c(C(=O)Nc2ccccn2)c1Br,Percent Effect,"30.3 µM, […]",50.04%
same,Percent Effect,"10 mM, 10 mM as filed; unlikely as a test dose",-45.45%
CC(C)c1n[nH]c(C(=O)Nc2ccncc2)c1Br,Percent Effect,"30 µM, 30.03 µM",-10.71%
CC(C)c1n[nH]c(C(=O)Nc2ccnn2C(C)C)c1Br,Percent Effect,"30 µM, 30.03 µM",-7.131%
COc1ccccc1NC(=O)c1[nH]nc(C(C)C)c1Br,Percent Effect,"30 µM, 30.03 µM",-9.686%
COc1ncccc1NC(=O)c1[nH]nc(C(C)C)c1Br,Percent Effect,"30 µM, 30.03 µM",7.14%
Cc1ccnc(NC(=O)c2[nH]nc(C(C)C)c2Br)c1,Percent Effect,"30.3 µM, […]",57.19%
same,Percent Effect,"10 mM, 10 mM as filed; unlikely as a test dose",-20%
CCOC[C@]12COC[C@H]1CN(Cc1ccc(F)c(F)c1)C2.O=C(O)C(F)(F)F,Percent Effect,"30.3 µM, […]",6.986%
CS(=O)(=O)N[C@H]1CN(C(=O)c2cscn2)[C@@H]2CCCO[C@H]12,Percent Effect,"30 µM, 30.03 µM",28.48%
CNC(=O)[C@H]1C[C@@H]2CN(C(=O)c3ccccn3)C[C@@H]2N1S(C)(=O)=O.O=C(O)C(F)(F)F,Percent Effect,"30.3 µM, […]",-16.02%
CN1CCCC(CCC(=O)NCCc2nnc(N)s2)C1 (stereo not given),Percent Effect,"30 µM, 30.03 µM",1.066%
Cc1ccc(C(=O)N2CCC3(CC2)CCN(CCN(C)C)C3=O)cn1.O=C(O)C(F)(F)F.O=C(O)C(F)(F)F,Percent Effect,"30.3 µM, […]",-7.554%
COCc1nc(C(=O)NS(=O)(=O)c2c(C)c(C)cc(C)c2C)cs1,Percent Effect,"30.3 µM, […]",-6.08%
O=C(N1CCOCC1)[C@@]12CCO[C@@H]1CCN(C1CCOCC1)C2.O=C(O)C(F)(F)F,Percent Effect,"30 µM, 30.03 µM",-13.03%
CN(C)C(=O)C1OC2(CCN(c3ncc(F)cn3)CC2)c2ccccc21.O=C(O)C(F)(F)F (stereo not given),Percent Effect,"30 µM, 30.03 µM",-1.93%
COc1ccc(-c2nnsc2C(=O)N2CCC(C(N)=O)CC2)cc1,Percent Effect,"30.3 µM, […]",7.87%
Cc1ccsc1CN1CC[C@H]2OCC[C@@]2(C(=O)N2CCCO2)C1.O=C(O)C(F)(F)F,Percent Effect,"30.3 µM, […]",-14.02%
Cc1ccccc1C(O)CNS(=O)(=O)Cc1cccc(C#N)c1 (stereo not given),Percent Effect,"30.3 µM, […]",7.529%
CCCC(N)CNS(=O)(=O)Cc1cccc(C#N)c1.Cl (stereo not given),Percent Effect,"30.3 µM, […]",63.71%
N#Cc1cccc(CS(=O)(=O)NCC(O)Cc2ccccc2)c1 (stereo not given),Percent Effect,"30 µM, 30.03 µM",-15.65%
CCO[C@H]1CO[C@@]2(CCCN(Cc3scnc3C)C2)C1.O=C(O)C(F)(F)F,Percent Effect,"30 µM, 30.03 µM",-66.13%
c1ccc(-n2ccc(CN3CCCC3Cn3cncn3)n2)cc1 (stereo not given),Percent Effect,10 µM,-54.26%
Cc1nc(C)n(CC2CCCN2Cc2cn(-c3ccccc3)nn2)n1 (stereo not given),Percent Effect,"30 µM, 30.03 µM",-3.712%
Cc1nc(C)n(CC2CCCN2Cc2ccn(-c3ccccc3)n2)n1 (stereo not given),Percent Effect,"30.3 µM, […]",99.84%
Cc1nc(C)n(CC2CCCN2Cc2ccccn2)n1 (stereo not given),Percent Effect,"30.3 µM, […]",5.601%
c1ccc(-n2ccc(CN3CCCC3Cn3cccn3)n2)cc1 (stereo not given),Percent Effect,"30.3 µM, […]",99.68%
Fc1cccc(-n2ccc(CN3CCCC3Cn3cccn3)n2)c1 (stereo not given),Percent Effect,10 µM,-58.75%
